Compound activity deposited in PubChem by several laboratories.
Mtb UGM inh = blocks M. tuberculosis UGM enzyme; P9WIQ1; purified UGM, fluorescence polarization probe displacement; inhibition, % at 10 µM; 0.06% of 320,000 active; in the data active means inhibition above about 10%, passing the limit was not always enough; inconclusive means no clear call, values can overlap the other calls
FadD28 FP inh = inhibitors of Mycobacterium tuberculosis FadD28 bisubstrate binding; FadD28 bisubstrate probe binding, fluorescence polarization; inhibition, % at 12.5 µM; 0.22% of 360,000 active; in the data active means inhibition above about 8.5%, passing the limit was not always enough; inconclusive means no clear call, values can overlap the other calls
Mtb BioA inh = BioA (M. tuberculosis) enzyme inhibition. purified M. tuberculosis BioA enzyme, plate reader. inhibition, % at 9.99 µM. 0.096% of 360,000 active; in the data active means inhibition above about 40%; inconclusive means no clear call, values can overlap the other calls
Rv3671c inh = inhibits the M. tuberculosis serine protease Rv3671c; P9WHR9; 0.048% of 320,000 active; inhibition, % at 5.96 µM; in the data active means inhibition above about 38%;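 further: extracellular domain of Rv3671c used as enzyme; 0% = enzyme with DMSO and 100% = no enzyme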
Target sequence (P9WHR9 whole entry, looked up, the tested form may be a part): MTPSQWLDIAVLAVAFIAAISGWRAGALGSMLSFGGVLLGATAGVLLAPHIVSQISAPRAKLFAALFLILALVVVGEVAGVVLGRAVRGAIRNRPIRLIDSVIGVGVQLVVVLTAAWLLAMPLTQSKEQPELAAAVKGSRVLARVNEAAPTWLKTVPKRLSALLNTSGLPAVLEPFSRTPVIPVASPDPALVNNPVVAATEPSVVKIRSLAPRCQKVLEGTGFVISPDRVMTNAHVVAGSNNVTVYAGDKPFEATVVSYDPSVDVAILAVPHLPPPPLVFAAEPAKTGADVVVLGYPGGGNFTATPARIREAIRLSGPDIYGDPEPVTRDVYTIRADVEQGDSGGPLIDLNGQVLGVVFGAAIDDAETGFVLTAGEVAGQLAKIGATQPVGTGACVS
RecA intein inh = blocks M. tuberculosis RecA intein splicing. P9WHJ3. 0.75% of 290,000 active. cell-free RecA intein splicing, fluorescence. inhibition, % (test concentration not listed); in the data active means inhibition above about 30%; inconclusive means no clear call, values can overlap the other calls;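 further: 0% = vehicle wells and 100% = reference inhibitor control wells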
TcdB GH inh = TcdB glycohydrolase inhibition; P18177; TcdB glycohydrolase enzymatic assay, plate reader; inhibition, % at 9.99 µM; 0.24% of 350,000 active; in the data active means inhibition above about 10%
The depositor's hits bear a star; u = inconclusive; x = not tested or not shown. Most compounds without a hit are left out; they make up all but 0.97% or so of the library.

SMILES	Mtb UGM inh	FadD28 FP inh	Mtb BioA inh	Rv3671c inh	RecA intein inh	TcdB GH inh
CC(=O)Nc1ccc(NC(=O)CSc2ncc(C(=O)Nc3ccc(Cl)cc3)c(=O)n2C)cc1	2	-3	x	2	23	x
Fc1ccc(-c2csc(=S)[nH]2)cc1	3	1	x	4	-1	19*
Cc1ccc(OCC(=O)Oc2cccc(C)c2)cc1	2	-2	-1	5	7	1
O=C(C[C@H]1C[C@@H]2c3cc(NS(=O)(=O)c4ccc(F)cc4)ccc3O[C@@H]2[C@H](CO)O1)N1CCCCC1	x	x	0	x	x	-1
COc1ccc(C=C2SC(=S)N(CCCC(=O)Nc3ccc(C(=O)O)c(O)c3)C2=O)cc1OC	x	-2	3	x	x	2
COc1cccc(NC(=O)Cn2c(=O)oc3cc(S(=O)(=O)N4CCCC4)ccc32)c1	3	24*	4	3	-12	1
CC(C)C(C(=O)O)N1C(=O)/C(=C/c2cccn2C)SC1=S (stereo unspecified)	1	3	x	-5	x	4
CO[C@H]1CN(C)C(=O)c2cc(NC(C)=O)ccc2OC[C@H](C)N(Cc2cccnc2)C[C@@H]1C	x	x	-1	x	x	x
COC(=O)c1ccc(COc2ccc(/C=N/Nc3cccc(C(=O)O)c3)cc2)cc1	1	11*	x	-1	6	-4
COc1cccc(C(=O)Nc2ccc3c(c2)OC[C@@H](C)NC[C@@H](C)[C@H](OC)CN(C)C3=O)c1	x	x	-1	x	x	1
Cc1ccc(/C=C2\SC(=S)N(/N=C/c3cc([N+](=O)[O-])ccc3O)C2=O)o1	4	26*	x	18	6	x
CC(=O)N[C@H]1C=C[C@H](CC(=O)NCc2ccc(Cl)cc2)O[C@H]1CO	x	x	-1	x	x	0
CCOC(=O)c1c(NC(=O)COC(=O)c2ncc(Cl)c(Cl)c2Cl)sc(C(=O)N(C)C)c1C	1	-4	0	3	38*	0
O=C(Nc1ccccc1F)N1CCCCN2[C@H](CO)[C@@H](c3ccc(C4=CCCCC4)cc3)[C@H]2C1	x	x	2	x	x	0
O=C(Nc1ccc(F)cc1)Nc1ccc2c(c1)[C@H]1C[C@H](CC(=O)N3CCCCC3)O[C@H](CO)[C@H]1O2	x	x	-2	x	x	x
O=C(/C=C/c1ccccc1)c1ccc2c3c(cccc13)CC2	0	-2	x	-20	34*	x
COc1ccc(C2CC(c3ccccc3)=NN2c2ccc(S(N)(=O)=O)cc2)cc1OC (stereo unspecified)	-2	2	x	6	-40	0
C[C@@H]1CN([C@H](C)CO)C(=O)c2cc(NS(C)(=O)=O)ccc2O[C@@H]1CN(C)S(=O)(=O)c1ccccc1	x	x	0	x	x	x
CCNC(=O)C[C@@H]1CC[C@@H]2[C@H](COc3ccc(NC(=O)c4ccccc4Cl)cc3C(=O)N2C)O1	x	x	0	x	x	x
O=c1[nH]c(-c2ccc(Cl)cc2)cs1	-1	1	x	-1	x	1
CCNC(=O)C[C@H]1CC[C@@H]2[C@H](COC[C@@H](O)CN2C(=O)Nc2c(C)noc2C)O1	x	x	-1	x	x	0
C=CCn1cc(CN2CCC(C(=O)Nc3ccc(Oc4cccnc4)cc3)CC2)c(C)n1	1	16*	-1	-2	-1	-10
COc1ccc(OC)c(NC(=O)C2CCN(S(=O)(=O)c3cccs3)CC2)c1	2	-1	x	-1	0	x
CS(=O)(=O)Nc1ccc2c(c1)[C@@H]1C[C@@H](CC(=O)N3CCOCC3)O[C@H](CO)[C@@H]1O2	x	x	-2	x	x	-4
CCn1cc(CN2CCC(C(=O)Nc3ccc(Oc4cccnc4)cc3)CC2)c(C)n1	3	13*	-2	3	x	2
SMILES	Mtb UGM inh	FadD28 FP inh	Mtb BioA inh	Rv3671c inh	RecA intein inh	TcdB GH inh
COc1ccc(C2=NS(=O)(=O)N(C)C(C(=O)Nc3ccc(C)cc3)=C2)cc1	-2	-1	-1	-28	1	1
CCCN1C[C@@H](C)[C@@H](OC)CN(C)C(=O)c2cc(NC(=O)Nc3ccccc3F)ccc2OC[C@H]1C	x	x	0	x	x	x
CCC(=O)N1[C@@H]2c3cccc(=O)n3C[C@@H]2[C@@H](CO)[C@@H]1C(=O)NC1CCCC1	x	x	x	x	x	-4
CS(=O)(=O)C1=NN2C(=N)/C(=C\c3ccc(OC(=O)c4ccco4)cc3)C(=O)N=C2S1	-1	-3	0	2	37*	0
COc1cc(C(c2c(C)[nH]n(-c3ccccc3)c2=O)c2c(C)[nH]n(-c3ccccc3)c2=O)cc(OC)c1OC	2	0	2	-178	98*	0
C[C@@H]1CN([C@@H](C)CO)C(=O)c2cc(NC(=O)c3ccccc3)ccc2O[C@@H](C)CCCCO[C@@H]1CN(C)Cc1ccncc1	x	x	4	x	x	-1
Cc1cc(C)nc(NS(=O)(=O)c2ccc(N)cc2)n1	-3	-2	-1	2	-3	0
CCc1cccc2c(C(=O)COC(=O)c3cnc(C)cn3)c[nH]c12	0	13*	3	3	x	1
CCS(=O)(=O)c1ccc(O)c(NC(=O)/C=C/c2ccccc2)c1	-1	1	x	2	-3	2
C[C@H](O)C#Cc1ccc2c(c1)O[C@@H](CN(C)C(=O)C1CC1)[C@H](C)CN([C@@H](C)CO)S2(=O)=O	x	x	0	x	x	0
COc1cc(/C=C2\SC(=O)N(CC(=O)Nc3cccc(C)c3)C2=O)ccc1OC(C)C(=O)O (stereo unspecified)	-1	81*	1	-3	1	0
COC(=O)C1=CC(C(=O)c2cccs2)=NN(c2ccc(OC)cc2)C1C(=O)OC (stereo unspecified)	21*	-7	x	0	15	0
NNc1ccc([N+](=O)[O-])c2[nH][nH]c(=O)c12	x	16*	3	x	x	-1
O=C(OCn1nnc2ccccc2c1=O)c1ccco1	-1	1	-2	-1	-5	1
CCOC(=O)Cc1c(C)c2c(C)[nH]nc2oc1=O	-2	-3	-5	-4	39*	x
CCc1cc(-c2n[nH]c(C)c2-c2nc(C)cs2)c(O)cc1OC	-2	-1	x	-1	0	12*
C[C@@H]1CN([C@@H](C)CO)S(=O)(=O)c2ccc(C#Cc3ccccn3)cc2O[C@H]1CN(C)C(=O)C1CC1	x	x	-3	x	x	-1
C[C@@H]1C=C[C@](Cc2ccccc2)(C(=O)NCC2CC2)N1C(=O)c1ccccc1	0	0	-1	2	1	11*
CSc1ccc(C(c2c(C(=O)O)[nH]c3ccccc23)c2c(C(=O)O)[nH]c3ccccc23)cc1	2	38*	1	6	10	-1
O=C(CN1C(=O)c2ccccc2C1=O)c1ccccc1	-4	-1	-1	-5	1	x
